Results published in the supplement of paper PMC12494721.
Structures can show the parent of a compound that is named as a salt.

Test system: Ruminococcus gnavus DSM 108212
Assay: fold change of 2-Phenylethylamine concentration vs plate DMSO controls (fold change (ratio)); higher = more amine produced, active = hit call of the paper (significant change in both replicates, either direction)
Conditions: incubation time: 27 h, anaerobic, 37 °C;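 for the amine columns active = adjusted P below 0.05 in both replicates with a change the same way and a mean fold change under 0.8 or over 1.25; inactive = the rest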
Method in brief: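 Amines were quantified by LC–triple-quadrupole MS in dynamic MRM mode against external calibration curves, with drift correction within each batch. The samples were whole anaerobic mGAM cultures of four gut bacterial strains, grown for 27 h at 37 °C in 80 µL wells and extracted with cold acetonitrile/methanol with 0.1% formic acid, then centrifuged. Values are reported as fold change over DMSO controls on the same plate. The mean of 2 biological replicates is given.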

Fold change of 2-Phenylethylamine concentration, inactive:
c1coc(CNc2ncnc3[nH]cnc23)c1 [Kinetin] (20 µM) 1.04
CC1(C)O[C@@H]2C[C@H]3[C@@H]4CCC5=CC(=O)CC[C@]5(C)[C@@]4(F)[C@@H](O)C[C@]3(C)[C@]2(C(=O)CCl)O1 [Halcinonide] (20 µM) 0.978
CC(=O)N[C@@H](CC(C)C)C(=O)O [N-Acetyl-L-leucine] (20 µM) 1.04
COc1cccc(CCc2ccccc2OCC(CN(C)C)OC(=O)CCC(=O)O)c1 (configuration not stated) [Sarpogrelate hydrochloride] (20 µM) 0.961
CN1CCC(=C2c3ccccc3CCc3sccc32)CC1 [Pizotifen malate] (20 µM) 0.987
Oc1ccc2ccccc2c1N=Nc1ccccc1 [Sudan I (1-phenylazo-2-hydroxynaphthalene)] (20 µM) 1.07
CC(C)(C)c1ccc(C(=O)CCCN2CCC(OC(c3ccccc3)c3ccccc3)CC2)cc1 [Ebastine] (20 µM) 1.02
O=c1oc2cc(O)ccc2s1 [Tioxolone] (20 µM) 0.959
CCCOc1ccc(C(=O)OCCN(CC)CC)cc1N [Proparacaine hydrochloride] (20 µM) 1.14
CC(C)NC[C@H](O)COc1cccc2ccccc12 [(S)-(-)-Propranolol hydrochloride] (20 µM) 1.02
COc1cc(C(=O)NCc2ccc(OCCN(C)C)cc2)cc(OC)c1OC [Trimethobenzamide hydrochloride] (20 µM) 1.05
N[C@@H](Cc1cc(I)c(Oc2cc(I)c(O)c(I)c2)c(I)c1)C(=O)O [(L) Thyroxine] (20 µM) 1.03
O=C(NCC(O)CO)c1c(I)c(C(=O)NCC(O)CO)c(I)c(N(CCO)C(=O)CO)c1I (configuration not stated) [Ioversol] (20 µM) 1.12
CCCCC[C@H](O)/C=C/[C@H]1[C@H](O)CC(=O)[C@@H]1CCCCCCC(=O)O [Alprostadil] (20 µM) 0.985
CC(C)(CO)[C@@H](O)C(=O)NCCCC(=O)O [Hopantenate calcium] (20 µM) 1.03
Cc1nnc(NS(=O)(=O)c2ccc(N)cc2)s1 [Sulfamethizole] (20 µM) 0.815
OC[C@H](O)C(O)[C@@H](O)CO [L-Arabinitol] (50 µM) 0.908
CN/C(=N\CCSCc1nc[nH]c1C)NC#N [Cimetidine] (20 µM) 1.01
CCN(CC)C(=O)/C(C#N)=C/c1cc(O)c(O)c([N+](=O)[O-])c1 [Entacapone] (20 µM) 0.896
OC(CNCC(O)C1CCc2cc(F)ccc2O1)C1CCc2cc(F)ccc2O1 (configuration not stated) [Nebivolol hydrochloride] (20 µM) 0.879
CCN(CC)CC(=O)Nc1c(C)cccc1C [Lidocaine hydrochloride] (20 µM) 1.05
C[C@H](NCc1ccc(OCc2cccc(F)c2)cc1)C(N)=O [Safinamide] (20 µM) 0.96
CN(C)CCc1c[nH]c2ccc(Cn3cncn3)cc12 [Rizatriptan benzoate] (20 µM) 0.989
C[C@H]1C[C@@H]2[C@H]([C@@H](O)C[C@@]3(C)[C@H]2CC[C@]3(O)C(=O)CO)[C@@]2(C)C=CC(=O)C=C12 [Methylprednisolone, 6-alpha] (20 µM) 1.03
CC1COc2ccccc2N1C(=O)C(Cl)Cl (configuration not stated) (20 µM) 1.11
C=C1c2cccc(O)c2C(O)=C2C(=O)[C@]3(O)C(O)=C(C(N)=O)C(=O)[C@@H](N(C)C)[C@@H]3[C@@H](O)[C@H]12 [Methacycline hydrochloride] (20 µM) 0.58
CCN1CCCC(OC(=O)C(c2ccccc2)c2ccccc2)C1 (configuration not stated) [Piperidolate hydrochloride] (20 µM) 1.06
